Screening results: PubChem, National Center for Advancing Translational Sciences (NCATS)
GRP78 ERSR act: qHTS for Inducers of the Endoplasmic Reticulum Stress Response (ERSR) in Human Glioma: qHTS. AID 602332, 2012. U87-MG GRP78 promoter luciferase reporter, 16 h. actives 0.02% (n = 420,000). Potency, µM, without a hit: top-dose activation, usual class: activators; note: series mostly up to about 76 µM; % of control where 0% means no effect; nearly all actives have a fitted effect of over 35% in size
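Stably transfected U87-MG human glioma cells carrying a GRP78-based luminescent sensor were seeded at 1000 cells/well, pin-dosed with compounds and incubated 16 h. Luciferase reagent was then added, and end-point luminescence was read after 10 min at room temperature.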
Sfp PPTase inh: qHTS Assay for Inhibitors of Bacillus subtilis Sfp phosphopantetheinyl transferase (PPTase). Biochemical Sfp PPTase activity, qHTS. Potency, µM, for the others: largest response in the series, negative = inhibition, actives largely listed as inhibitors. actives 3.5% (n = 310,000);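 note: the enzyme is Sfp with the accession as filed and its product quenches rhodamine fluorescence; 0% = enzyme reaction without inhibitor and -100% = no enzyme wells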
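After 15 min at room temperature with compound, 15 nM Sfp received 5 uM rhodamine-CoA plus 12.5 uM BHQ-2-ybbR (50 mM Hepes pH 7.6, 10 mM MgCl2). Rate came from the fluorescence difference over 30 min, ex 525/em 598 nm.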
G9a inh: qHTS Assay for Inhibitors of Histone Lysine Methyltransferase G9a; G9a H3K9 monomethylation, AlphaScreen, 2 h; Potency, µM (doses to about 102 µM), inactives show at the highest dose activity, negative = inhibition, actives largely listed as inhibitors; actives 8.8% (n = 350,000); Histone-lysine N-methyltransferase EHMT2 (Homo sapiens), Q96KQ7; note: % is set by controls: 0 for no effect and ±100 for the full control effect; nearly all actives have a fitted effect of over 75% in size
Target sequence (Q96KQ7 913-1193 limits assumed): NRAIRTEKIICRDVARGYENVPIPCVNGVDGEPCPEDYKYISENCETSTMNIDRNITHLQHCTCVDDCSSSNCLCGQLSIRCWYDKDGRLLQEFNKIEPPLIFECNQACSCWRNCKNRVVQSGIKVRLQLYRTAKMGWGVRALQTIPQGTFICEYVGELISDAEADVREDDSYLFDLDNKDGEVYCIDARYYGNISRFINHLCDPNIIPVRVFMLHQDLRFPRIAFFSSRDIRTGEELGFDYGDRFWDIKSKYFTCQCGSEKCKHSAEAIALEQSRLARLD
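G9a (20 nM) preincubated 15 min RT with compounds, then 500 nM biotinylated H3K9 peptide and 20 uM SAM added; 2 h RT reaction. Monomethyl-H3K9 product detected by AlphaScreen with anti-H3K9me1 antibody, streptavidin donor and anti-rabbit IgG acceptor beads.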
VDR inhibitor: Inhibitors of the vitamin D receptor (VDR): qHTS. Vitamin D3 receptor (Homo sapiens), P11473. VDR-SRC2-3 peptide fluorescence polarization, 2 h. Potency, µM, without a hit: max response, negative = inhibition, hits mostly inhibitors. actives 0.93% (n = 400,000). AID 504847, 2011; note: % is set by controls: 0 for no effect and ±100 for the full control effect
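Fluorescence polarization assay measuring small-molecule disruption of VDR binding to the coregulator peptide SRC2-3. Compounds were pin-transferred (23 nl) into the reagent mix and incubated 2 h at room temperature before reading.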
12-LOX inh: Primary qHTS assay for inhibitors of human arachidonate 12S-lipoxygenase (ALOX12): Round 2; actives 1.1% (n = 580,000); Polyunsaturated fatty acid lipoxygenase ALOX12 (Homo sapiens), P18054; purified 12hLO, xylenol orange hydroperoxide absorbance; Potency, µM (top dose mostly 108 µM), for inactives: at the highest dose activity change, negative = inhibition, usual class: inhibitors; note: % is set by controls: 0 for no effect and ±100 for the full control effect
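Hydroperoxide product was detected by ferrous iron/xylenol orange as the 573 to 405 nm absorbance ratio. Arachidonic acid at 40 uM (final) was turned over for 30 min at room temperature by 150 nM human 12hLO, pH 7.0 Hepes buffer, after 15 min compound preincubation.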
* = called active by the depositor; ? = inconclusive; . = not tested or not shown; ! = not active in a repeat; [ ] = another dose, or the depositor's remark. The sample as a whole holds a higher share of hits than the screen did. Calls come from the whole dose curve; as a rule, active = well fitted curve in the direction sought with a large enough effect; inconclusive = small, poorly fitted or top-dose-only effect, or another doubt; inactive = no such curve, though single readings can be large; an effect the other way counts as inactive or inconclusive. Potency is the fitted concentration of half-maximal effect.

SMILES	GRP78 ERSR act	Sfp PPTase inh	G9a inh	VDR inhibitor	12-LOX inh
CCOC(=O)c1c(C)n(Cc2ccccc2)c2ccc(O)cc12	2%	50µM*	32µM*	-14%	?
CC[C@@]1(O)C(=O)OCc2c1cc1n(c2=O)Cc2cc3c(NC(=O)CN)cccc3nc2-1	-5%	56µM*	?	-5%	8%
Cc1cc(/C=C2/C(=O)NC(=O)N(c3ccc(Br)cc3)C2=O)c(C)n1C	0%	6%	-4%	23%	227%
COc1cc(C(c2c(C)[nH]n(-c3ccccc3)c2=O)c2c(C)[nH]n(-c3ccccc3)c2=O)cc(OC)c1OC	-1%	-8%	15%[0.501 µM]	?	?
CCC1(OC(=O)CN)C(=O)OCc2c1cc1n(c2=O)Cc2cc3ccccc3nc2-1 (stereo not drawn)	-7%	10%	-33%[12.7 µM]	-7%	.
COCCN1C(=O)CS(=O)(=O)C12CCNCC2	.	.	.	.	51%
CCCCCCC1CC(C)(C(=O)CNc2nncs2)OC1=O (stereo not drawn)	2%	-2%	14µM*	-23%	-25%
NC(=O)C1=CN(C2OC(COP(=O)(O)OP(=O)(O)OC[C@H]3O[C@@H](n4cnc5c(N)ncnc54)[C@H](OP(=O)(O)O)[C@@H]3O)C(O)C2O)C=CC1 (stereo partly drawn)	1%	.	11µM*	8%	.
Cc1[nH]c(=S)c(C#N)c2c1CCCC2	-2%	1%	1.8µM*	?	?
C#C[C@H]1CN2CC[C@H]1C[C@@H]2CNC(=O)CC(C)(C)C	.	.	.	.	14%[176 µM]
CC1=NOC2(CCN(Cc3ccccc3)C2)C1 (stereo not drawn)	.	.	.	.	2%[176 µM]
Cc1nc(-c2ccc(N(C)C)cc2)cc([C@H]2CN3CC[C@H]2C[C@@H]3CNC(=O)c2ccccc2)n1	.	.	.	.	29%
COc1ccccc1CCC(=O)N1CCC2(CC1)NCc1ccccc1-n1ccnc12	.	.	.	.	37%
CCn1c(NN=O)nc2ccccc21	-3%	50µM*	?	-10%	?
CCCCC12CN3CC(C)(CN(C1)C3c1ccccn1)C2=O (stereo not drawn)	-1%	.	0.63µM*	-3%	-2%
Cc1ccc(OCC(=O)N2CCN(Cc3ccc4c(c3)OCO4)CC2)cc1	-2%	-23%	4µM*	-14%	?
CC(C)NC(=O)NC[C@H]1C[C@@H]2CCN1C[C@@H]2c1cc(C2CCCC2)nn1C	.	.	.	.	2%[176 µM]
O=C1CSC(c2ccc(F)c(Br)c2)c2cn[nH]c2N1 (stereo not drawn)	.	.	.	.	-15%
COC(=O)N1CCN(C(=O)Cc2ccc(Cl)c(Cl)c2)C(CN2CCCC2)C1 (stereo not drawn)	-3%	5%	35µM*!	-15%	43%
CCC1(N2CCN(C(=O)Cc3ccc(Cl)cc3)CC2)CCN(S(C)(=O)=O)C1 (stereo not drawn)	.	.	.	.	34%
O=C1NC(=S)NC(=O)C1Cc1ccccc1	-2%	.	.	?	28µM*
CCN1C(=O)C(=C/C=C/c2ccco2)C(=O)N(CC)C1=S	-4%	40µM*	13µM*	85%	?
O=C1Nc2ccccc2C12CCN(Cc1ccc(C(F)(F)F)cc1)CC2	.	.	.	.	2%[6.33 µM]
c1ccc([Se]c2c(-c3ccccc3)[se]c3ccccc23)cc1	-7%	1%	85%[59 µM]	63µM*	.
C=C[C@H]1CN2CC[C@H]1C[C@@H]2CNCc1ccc(OC)cc1	.	.	.	.	33%[176 µM]
SMILES	GRP78 ERSR act	Sfp PPTase inh	G9a inh	VDR inhibitor	12-LOX inh
COc1ccc(N2CCN(Cc3nc4ccccc4[nH]3)CC2)cc1	2%	16%	32µM*	-1%	-14%
COCC(C)OC(=O)c1c(N)n(Cc2ccco2)c2nc3ccccc3nc12 (stereo not drawn)	-2%	32µM*	-16%[59 µM]	-4%	-10%
COc1ccc(C(=O)NC(=S)N2C[C@H]3C[C@H](C2)c2cccc(=O)n2C3)cc1OC	-2%	?	45µM*	5%	?
CC(C)Cc1[nH]c(=O)c(C#N)c2c1CCC2	-5%	0%	4%	-2%	184%[57.4 µM]
Cc1ccc(-c2nc3ccccc3c(=O)n2-c2cc(C)ccn2)cc1	2%	7%	-7%	1%	-26%
CCOP(=S)(OCC)Oc1cc(C)oc(=O)c1Cl	3%	8.9µM*	8.9µM*	28µM*	?
